Screening data (PubChem BioAssay)
DT40 TDP1 CPT: qHTS for Inhibitors of human tyrosyl-DNA phosphodiesterase 1 (TDP1): qHTS in cells in presence of CPT | chicken DT40 Tdp1-/-;hTDP1 cells + 20 nM CPT, ATP luminescence, 48 h | Potency, µM (doses to about 46.2 µM), inactives show top-dose activity change, negative = growth inhibition, most hits filed as inhibitors | actives 12% (n = 420,000) | AID 686979, 2013; further: nearly all actives have a fitted effect of over 55% in size
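Chicken DT40 Tdp1-/- cells stably complemented with human TDP1 were seeded at 400 cells/well in medium containing 20 nM camptothecin, exposed to pin-transferred compounds, and grown at 37 °C for at least 48 hr. Viability was read as ATP luminescence.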
TDP1 inh: qHTS Assay for Inhibitors of Tyrosyl-DNA Phosphodiesterase (TDP1); AID 485290, 2010; Potency, µM (highest dose often 130 µM), for the others: top-dose activity change, negative = inhibition, hits mostly inhibitors; Tyrosyl-DNA phosphodiesterase 1 (Homo sapiens), Q9NUW8; actives 0.28% (n = 350,000); recombinant TDP1, AlphaScreen DNA substrate cleavage; further: nearly all actives have a fitted effect of over 40% in size
Target sequence (Q9NUW8 whole entry, looked up): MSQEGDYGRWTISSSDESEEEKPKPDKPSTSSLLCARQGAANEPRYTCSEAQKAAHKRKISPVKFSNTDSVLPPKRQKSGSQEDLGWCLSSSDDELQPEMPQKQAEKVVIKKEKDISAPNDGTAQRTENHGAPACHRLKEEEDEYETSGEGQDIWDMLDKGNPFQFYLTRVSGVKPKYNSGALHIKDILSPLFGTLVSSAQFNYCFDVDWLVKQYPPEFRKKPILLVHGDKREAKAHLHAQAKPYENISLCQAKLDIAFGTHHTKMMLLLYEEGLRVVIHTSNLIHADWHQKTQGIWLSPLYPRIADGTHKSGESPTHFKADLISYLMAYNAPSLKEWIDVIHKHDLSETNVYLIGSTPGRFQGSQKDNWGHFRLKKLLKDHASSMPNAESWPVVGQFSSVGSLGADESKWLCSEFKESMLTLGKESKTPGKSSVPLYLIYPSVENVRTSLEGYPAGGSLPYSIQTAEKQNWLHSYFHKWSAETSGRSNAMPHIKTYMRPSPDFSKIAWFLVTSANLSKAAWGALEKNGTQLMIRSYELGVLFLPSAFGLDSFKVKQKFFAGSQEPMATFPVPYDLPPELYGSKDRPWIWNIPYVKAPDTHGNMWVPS
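Compounds were preincubated with Tdp1 (1 nM final) for 15 min at room temperature before substrate (15 nM final) started a 5 min reaction; beads (10 ug/ml final) were then added for 10 min before AlphaScreen detection.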
TDP1 cell noCPT: qHTS for Inhibitors of human tyrosyl-DNA phosphodiesterase 1 (TDP1): qHTS in cells in absence of CPT; DT40 Tdp1-/- hTDP1 cells, no CPT, ATP luminescence, 48 h; actives 15% (n = 420,000); Potency, µM (highest dose often 46.2 µM), for inactives: top-dose activity change, negative = growth inhibition, most hits filed as inhibitors; AID 686978, 2013; further: nearly all actives have a fitted effect of over 55% in size
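No-CPT arm: Tdp1-/-;hTDP1 DT40 cells (400/well) plus compounds, incubated ≥48 hr at 37 °C. Readout CellTiter-Glo luminescence.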
RORg inh: qHTS for inhibitors of ROR gamma transcriptional activity; Nuclear receptor ROR-gamma (Mus musculus), P51450; Drosophila S2 Gal4-RORgamma UAS-luciferase reporter, 20 h; Potency, µM (doses to about 53.6 µM), inactives show at the highest dose activity change, negative = inhibition, hits mostly inhibitors; actives 5.4% (n = 310,000); AID 2551, 2010; further: nearly all actives have a fitted effect of over 60% in size
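Using a luciferase readout, inhibitors were identified by reduced reporter activity in Drosophila cells coexpressing a copper-inducible Gal4–ROR gamma fusion and UAS-driven Photinus luciferase, incubated 20 hr after 700 uM copper sulfate.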
VP16 counter: VP16 counterscreen qHTS for inhibitors of ROR gamma transcriptional activity; Drosophila S2 Gal4-VP16 UAS-luciferase, luminescence, 20 h; AID 2546, 2010; Potency, µM (top dose mostly 53.6 µM), for the others: at the highest dose activity, negative = inhibition, hits mostly inhibitors; actives 3.5% (n = 310,000);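 further: Gal4-VP16 expression switched on by copper sulfate through the metallothionein promoter; nearly all actives have a fitted effect of over 50% in size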
The depositor's hits bear a star; ? = inconclusive; . = no result given; ! = not active in a repeat; [ ] = remark or other dose. This is a sample that favours compounds with a hit; in the whole collection about 19% have one here. The call rests on the fitted dose curve; in most records, active means well fitted curve in the direction sought with a large enough effect; inconclusive means small, poorly fitted or top-dose-only effect, or another doubt; inactive means no such curve, though single readings can be large; an effect the other way counts as inactive or inconclusive. On the % scale 0 is the no-effect control and ±100 the full control effect; potency means the concentration at half of the fitted maximal effect.

SMILES	DT40 TDP1 CPT	TDP1 inh	TDP1 cell noCPT	RORg inh	VP16 counter
COc1ccccc1C#Cc1ccc2c(=O)c3ccccc3n(C)c2c1	?	.	?	?	3%
CCNc1ccc(Br)cc(C(=O)/C=C/c2ccc(Cl)cc2Cl)c1=O	10µM*	5%	9.2µM*	5µM*	13µM*
CC(=O)c1ccc(NC(=O)CCCSc2nc(-c3ccco3)cc(C(F)(F)F)n2)cc1	23µM*	2%	16µM*	.	.
COc1cc(/C=C(\C#N)c2ccccn2)cc(OC)c1O	9.2µM*	5%	?	3%	-1%
CCOc1cccc(/C=C/c2ccc3cccc(O)c3n2)c1O	15µM*	.	21µM*	3.5µM*	?
COc1ccc(-c2csc(NC(=O)CSc3nnnn3C)n2)cc1OC	-21%	.	-22%	.	.
Cc1ccsc1C(=O)N1CCCC(CO)(Cc2ccccc2)C1 (stereo not given)	?	2%	-24%	?	-5%
NC(=O)CC(NC(=O)Cc1ccc(Br)cc1)c1ccc(N2CCN(c3ccccn3)CC2)c([N+](=O)[O-])c1 (stereo not given)	?	.	-16%	2%	-2%
CCc1ccc(N=c2c([N+](=O)[O-])nn(-c3ccccc3)n2O)cc1	?	11%	?	13%	9%
CCOc1ccc(NC(=O)COc2ccc3c(c2)CCC3)cc1OC	-22%	2%	-24%	.	.
CCN(CC)C(=O)N1CCC(NC(=O)Cc2ccccc2)CC1	-10%	2%	-7%	-2%	-2%
CC(=O)/C=C/c1ccc2ccccc2n1	5.2µM*	0%	2.6µM*	10µM*	?
COc1ccc(NC(=O)C(c2ccc(OC)cc2)N(C)C(=O)Cc2cccs2)cc1 (stereo not given)	23µM*!	6%	-29%	22%	-3%
CC(C)(C)C1CCC(=O)N(CCSc2ccccc2)CC1 (stereo not given)	?	.	?	28%	-12%
NC(=O)C1CCN(Cc2nc3cc(Cl)ccc3c(=O)[nH]2)CC1	-10%	-2%	-12%	-3%	22%
COCCN(Cc1nc(-c2ccc(-c3ccccc3)cc2)oc1C)C(C)C	15µM*	.	21µM*	11µM*	?
CSc1cc(C)n(-c2ccc(Cl)cc2)c(=S)c1C(C)=O	-20%	4%	?	4%	2%
Cc1ccsc1C(=O)N1CCC(CO)(Cc2ccccc2)CC1	-24%	3%	-27%	10µM*	?
CC1CCC(C(C)C)C(OC(=O)Cn2c(-c3ccc(Cl)cc3)[n+](C)c3ccccc32)C1 (stereo not given)	2.3µM*	.	2.1µM*	?	?
CCC(=O)Nc1cccc(NC(=O)c2ccccc2Cl)c1	7%	-1%	6%	13%	18%
O=C(CSc1ccc(-c2cccnc2)nn1)c1ccc([N+](=O)[O-])cc1	-17%	5%	?	1%	1%
COc1ccc(-c2noc(CCC(=O)N3CCN(c4cccc(F)c4)CC3)n2)cc1	?	1%[56.1 µM]	?	.	.
COc1ccc2nc(C)cc(N/N=C/c3ccc(F)cc3)c2c1	1µM*	.	0.92µM*	4µM*	5µM*
Oc1cccc(/C=N/N2CCN(c3ccccn3)CC2)c1	-14%	4%	-21%	7%	-9%
Cc1ccc(C)c(CN2C(=O)c3ccccc3S(=O)(=O)c3ccc(C(=O)N4CCc5ccccc54)cc32)c1	5.8µM*	2%	5.8µM*	.	.
SMILES	DT40 TDP1 CPT	TDP1 inh	TDP1 cell noCPT	RORg inh	VP16 counter
Cc1ccc(S(=O)(=O)Oc2ccccc2)cc1	6%	.	-2%	.	.
C[C@H](CO)N1C[C@H](C)[C@@H](CN(C)Cc2ccccc2)Oc2c(NS(=O)(=O)c3ccc(F)cc3)cccc2C1=O	0%	0%	-5%	.	.
O=C(Nc1ccccc1)c1nc(S(=O)(=O)Cc2ccccc2F)ncc1Cl	1.1µM*	.	1.1µM*	.	.
CSc1ccc(-c2nnn(Cc3ccccn3)n2)cc1	17%	6%	-24%	?	6%
O=C(O)C1OC(Oc2c(-c3ccc(O)c(O)c3)oc3cc(O)cc(O)c3c2=O)C(O)C(O)C1O (stereo not given)	?	-14%	13µM*	2%	4%
COc1ccc(S(=O)(=O)N2CCN(C(=O)c3ccc([N+](=O)[O-])o3)CC2)cc1	10µM*	45µM*	21µM*	?	-1%
COc1ccccc1N1CCN(C(=O)c2cc(-c3ccc(Cl)cc3)on2)CC1	22µM*	2%	?	35%	-11%
COc1ccccc1Cn1c(CNS(=O)(=O)c2ccc(C(C)C)cc2)nc2cccnc21	?	11%	23µM*	.	.
COc1cc2c(cc1OC)CN(C(=O)c1ccncc1)CC2	5%	.	6%	-1%	-9%
Cc1ccc(S(=O)(=O)N2C[C@]3(O)C[C@@H]4C(=O)N(c5ccccc5)C(=O)[C@@H]4C[C@]3(OC(=O)NCC3CCCCC3)C2)cc1	0%	.	4%	.	.
O=C(CCl)N1c2ccccc2Oc2ccc3ccccc3c21	5.2µM*	.	1.5µM*	.	.
CCOc1ccc(CCNC(=O)c2c(C)nn(-c3ccccc3)c2Cl)cc1OCC	16µM*	3%	?	13%	6%
O=C(NCC(c1ccco1)N1CCCCC1)c1cccs1 (stereo not given)	-1%	-7%	-25%	.	.
CCN1CCN(C(=O)c2ccc(C(F)(F)F)cc2)CC1	1%	-13%	8%	16%	-9%
Cc1nc2sc(-c3ccccc3)cc2c(=O)n1-n1cccc1	?	-5%	?	5%	8%
Cc1nc(-c2cnn(-c3ccccc3)c2)c2cc(C)oc2n1	?	3%	18µM*	1%	1%
COc1ccc(CNc2nc3ccccc3n2Cc2ccc(Cl)cc2)cc1OC	16µM*	4%	13µM*	39%	?
Cc1ccc(-c2nc(C3CCCN(S(=O)(=O)c4ccc(C)cc4)C3)no2)cc1 (stereo not given)	16µM*	4%	?	4%	?
CNCCC(Oc1ccccc1OC)c1ccccc1 (stereo not given)	13µM*!	7%[56.1 µM]	23µM*!	9%	0%
O=C(O)c1ccccc1C(=O)Nc1ccc(-c2csc(-c3ccccc3)n2)cc1	28%	0%	9%	30%	3%
CCOc1ccc(N(CC(=O)Nc2ccc(C)cc2)S(=O)(=O)c2c(C)noc2C)cc1	?	-1%	-27%	-23%	1%
